From PMC7819943, “Rice protein-binding microarrays: a tool to detect cis-acting elements near promoter regions in rice”
Over roughly 68,000 sequences, “fluorescence intensity (a.u.)” has its median near 9,100; the highest 2% begin near 16,000. The entries come from a sample that favours the highest values as a whole.

Target: OsWRKY34 (Oryza sativa, UniProt Q0JBA9 1-250)
Assay: protein-binding microarray (RPBM); PBS, 2% BSA, 51.3 ng/ul salmon testes DNA, 50 uM zinc acetate, 200 nM TF, 25 C, 1 h; high values mean tight binding
Details: protein: recombinant; tags: N-terminal polyhistidine and DsRed monomer fusion (pET32a); label: CyDye5-dUTP incorporated in the synthesized complementary strand; 3' TTTTT single-stranded linker to array surface; dsDNA, one strand shown
Method in brief: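 Binding signal is reported as fluorescence intensity per feature (arbitrary units) from an Axon 4000B scanner. Incubation used 200 nM of each Ni–NTA-purified, N-terminally polyhistidine- and DsRed-fused transcription factor from E. coli BL21-CodonPlus on a double-stranded custom Agilent array for 1 h at 25 °C, with 50 µM zinc acetate in the buffer, followed by washing.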

Chain of OsWRKY34 (Q0JBA9 entry or part of it): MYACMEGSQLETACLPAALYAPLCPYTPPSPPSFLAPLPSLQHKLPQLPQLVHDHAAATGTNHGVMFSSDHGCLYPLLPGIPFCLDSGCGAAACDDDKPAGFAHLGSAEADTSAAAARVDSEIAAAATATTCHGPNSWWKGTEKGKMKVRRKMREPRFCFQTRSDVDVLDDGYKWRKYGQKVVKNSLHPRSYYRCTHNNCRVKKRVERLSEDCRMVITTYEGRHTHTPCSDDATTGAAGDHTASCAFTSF

Question: Which binding signal does the source give for “TTTTGGGGATAGATTTGCGCTTTTGGTGGGTGGGTTTGGGCGGAGTCACCTAGTGCAG” here?
Answer: The binding signal was 14200 fluorescence intensity (a.u.).

Question: Which binding signal does the source give for “GAGGGGTTTCATTGTTATTTTTGGGTAATCCAAATTTACACGGAGTCACCTAGTGCAG” here?
Answer: Its binding signal is 16300 fluorescence intensity (a.u.).

Question: With “ATTTTTATACGGACTCTAAACTCTACTTTTAATTTTATTACGGAGTCACCTAGTGCAG” as the sequence, how does the binding signal read?
Answer: The binding signal was 8490 fluorescence intensity (a.u.).

Question: How did the binding signal turn out when “TCTCCTCTCTCTCTCTTCTTCCCGGGGAGGCGGGGAGCGGCGGAGTCACCTAGTGCAG” was run?
Answer: Its binding signal is 11700 fluorescence intensity (a.u.).

Question: “TGCCTAGATGAATACTGCATGTTTTTTTTTTGTTTGATTTCGGAGTCACCTAGTGCAG” was tested. Which binding signal did it give?
Answer: The binding signal was 9620 fluorescence intensity (a.u.).

Question: “TGACTTTTTATCATATGTTTGACCGTTCGTCTTATTCAAACGGAGTCACCTAGTGCAG” was tested. Which binding signal did it give?
Answer: The binding signal was 10900 fluorescence intensity (a.u.).

Question: With “TCACTCATGCAGAGTCACAGCTTGTATAGTTGTAATGCATCGGAGTCACCTAGTGCAG” as the sequence, how does the binding signal read?
Answer: The binding signal was 9000 fluorescence intensity (a.u.).

Question: “CACAGCGTCCACACCCGCGCCGCCGCCGCCCTCACCCTCGCGGAGTCACCTAGTGCAG” was tested. Which binding signal did it give?
Answer: The binding signal was 8760 fluorescence intensity (a.u.).

Question: How did the binding signal turn out when “GCGGAGGAAAGGTGGGGTGGTAAAAAACGGAAAAACCGGACGGAGTCACCTAGTGCAG” was run?
Answer: Its binding signal is 8960 fluorescence intensity (a.u.).

Question: With “GCTTGCTCCAGGTGACCCAACTTTTCCATTTCCATGCATTCGGAGTCACCTAGTGCAG” as the sequence, how does the binding signal read?
Answer: The binding signal was 11300 fluorescence intensity (a.u.).

Question: “ATATATATATATATATATATAGACGTATTCCTGTATCCGCCGGAGTCACCTAGTGCAG” was tested. Which binding signal did it give?
Answer: Its binding signal is 21000 fluorescence intensity (a.u.).

Question: For “GCGCTACTTCGCTCGACCACCCGCCCGCCTTCCACTGCCACGGAGTCACCTAGTGCAG”, which binding signal is on record?
Answer: The binding signal was 8550 fluorescence intensity (a.u.).

Question: “TACTACTGTACTACTCTCAGTCTCTCGGCTTCTAGACTAGCGGAGTCACCTAGTGCAG” was tested. Which binding signal did it give?
Answer: Its binding signal is 8600 fluorescence intensity (a.u.).

Question: With “GGGTGTGTGCGCATGTGTGTTTGTCGTGTATTAAAAAAAACGGAGTCACCTAGTGCAG” as the sequence, how does the binding signal read?
Answer: The binding signal was 9130 fluorescence intensity (a.u.).

Question: For “TTTCTTTGTTGTCTCACTTTCCCTTTTTCCACTTCTTTTTCGGAGTCACCTAGTGCAG”, which binding signal is on record?
Answer: Its binding signal is 11700 fluorescence intensity (a.u.).

Question: “GTGTCGGCGGAGGGGCGCGCGGCGGGGTCGGCGGAGGCGCCGGAGTCACCTAGTGCAG” was tested. Which binding signal did it give?
Answer: The binding signal was 8590 fluorescence intensity (a.u.).

Question: With “GCCTCCGCCGCCGCCGCCGCCCGCCGGCCATCTCCGTCGACGGAGTCACCTAGTGCAG” as the sequence, how does the binding signal read?
Answer: Its binding signal is 13900 fluorescence intensity (a.u.).

Question: How did the binding signal turn out when “CCGGGGCCGGCAGCGGCGGGCGGGCGGGCTCGAGCGGTGGCGGAGTCACCTAGTGCAG” was run?
Answer: The binding signal was 9020 fluorescence intensity (a.u.).

Question: With “CTTGCGGTTCATTTGGGGTTGGTTGGTTCTAGGGTACTGTCGGAGTCACCTAGTGCAG” as the sequence, how does the binding signal read?
Answer: The binding signal was 16700 fluorescence intensity (a.u.).

Question: “AGGAGGTGGTATTATTTTTTTTTTGGTAGAGAGGGGAGGGCGGAGTCACCTAGTGCAG” was tested. Which binding signal did it give?
Answer: Its binding signal is 16500 fluorescence intensity (a.u.).

Question: For “CGCTTCCTGTTGTGATTATGTAATCTTGTATTCTTGTTGACGGAGTCACCTAGTGCAG”, which binding signal is on record?
Answer: The binding signal was 11600 fluorescence intensity (a.u.).

Question: Which binding signal does the source give for “TTCTCTTTTATCTGTTTGCTTCCTATAAATTCTACGCGATCGGAGTCACCTAGTGCAG” here?
Answer: Its binding signal is 8480 fluorescence intensity (a.u.).

Question: With “GTCCTCGTTTTTTTTTTCCTTCTCTTTTTCTTTTCCTTTTCGGAGTCACCTAGTGCAG” as the sequence, how does the binding signal read?
Answer: Its binding signal is 9450 fluorescence intensity (a.u.).

Question: “TTAATTATATGCTAATGGCTAACCTTATTTTACGTATCTTCGGAGTCACCTAGTGCAG” was tested. Which binding signal did it give?
Answer: Its binding signal is 8180 fluorescence intensity (a.u.).

Question: For “AAACGAATAGTCAAACGTTGATCGAAAAGTCAACGGCGTCCGGAGTCACCTAGTGCAG”, which binding signal is on record?
Answer: Its binding signal is 19300 fluorescence intensity (a.u.).

Question: Which binding signal does the source give for “GCGCTGTGGTCCCGGCGCCGGCAGTGGTTGCTTCTGCGCGCGGAGTCACCTAGTGCAG” here?
Answer: Its binding signal is 8560 fluorescence intensity (a.u.).

Question: For “GATTGGTTGAAAATGTTTCTATTCTTAATGAATATCCTATCGGAGTCACCTAGTGCAG”, which binding signal is on record?
Answer: Its binding signal is 8080 fluorescence intensity (a.u.).

Question: “CTTGCCGGCCTCCACCGCTAATGTTTGTGCACACAGAAAACGGAGTCACCTAGTGCAG” was tested. Which binding signal did it give?
Answer: Its binding signal is 8330 fluorescence intensity (a.u.).

Question: Which binding signal does the source give for “ATCCCAAACACTCTCGCCTCGTCTCCTCTCACACCACACGCGGAGTCACCTAGTGCAG” here?
Answer: Its binding signal is 10500 fluorescence intensity (a.u.).

Question: With “GCGGCGTTGCGGATGGGGACGGGGACGGGGACGGCGGCGACGGAGTCACCTAGTGCAG” as the sequence, how does the binding signal read?
Answer: The binding signal was 10400 fluorescence intensity (a.u.).

Question: “CCCCATCAACCTCCTCTTCTTCTTCGCCTCGTCTCGTCTTCGGAGTCACCTAGTGCAG” was tested. Which binding signal did it give?
Answer: The binding signal was 9670 fluorescence intensity (a.u.).

Question: How did the binding signal turn out when “TGGGGTTGAGGGAGGGTGCCGCGGGTGGCTGGCGGAGGACCGGAGTCACCTAGTGCAG” was run?
Answer: The binding signal was 10600 fluorescence intensity (a.u.).

Question: For “GTGCGGTTTTTCTCCTGGTTCTTTTGTGTACTTTATACCACGGAGTCACCTAGTGCAG”, which binding signal is on record?
Answer: The binding signal was 18200 fluorescence intensity (a.u.).

Question: How did the binding signal turn out when “TTCCGCGTCAACCACCACCGCGCCGGCGTGCGCCTCCGCGCGGAGTCACCTAGTGCAG” was run?
Answer: The binding signal was 10300 fluorescence intensity (a.u.).

Question: For “TTTATCGCTTTGACTGTTCTACATCTTGCCTCGCCGTGCACGGAGTCACCTAGTGCAG”, which binding signal is on record?
Answer: Its binding signal is 9040 fluorescence intensity (a.u.).

Question: Which binding signal does the source give for “AGTTTGTTTTTTTTCTGTCCTTGACATGGCCATTTTGTTACGGAGTCACCTAGTGCAG” here?
Answer: Its binding signal is 9920 fluorescence intensity (a.u.).

Question: For “CCTAGACCCCTTCTCACGCCGCCAGCCCGTCACACCGAGTCGGAGTCACCTAGTGCAG”, which binding signal is on record?
Answer: Its binding signal is 8790 fluorescence intensity (a.u.).

Question: For “GTTTGACTATTTTATGCCTTGTAGCTTGAGCTACAGTTCACGGAGTCACCTAGTGCAG”, which binding signal is on record?
Answer: The binding signal was 10100 fluorescence intensity (a.u.).

Question: “GCGCTGTCAGTGTGTGGGTGGTAGTATATTTTTTTCTTTTCGGAGTCACCTAGTGCAG” was tested. Which binding signal did it give?
Answer: Its binding signal is 12500 fluorescence intensity (a.u.).

Question: For “AGGTCTTTTTCACGTCGCAACCATGGCTTCAAATTTTGCTCGGAGTCACCTAGTGCAG”, which binding signal is on record?
Answer: The binding signal was 11900 fluorescence intensity (a.u.).

Question: For “TGAGACAAAGCACATTCTACCCAAGGCCAGTTGCACCAACCGGAGTCACCTAGTGCAG”, which binding signal is on record?
Answer: Its binding signal is 8080 fluorescence intensity (a.u.).

Question: With “CTGCTGCAGTTGAGCTGTACTGTTTTGGTGGGTTGGTTTTCGGAGTCACCTAGTGCAG” as the sequence, how does the binding signal read?
Answer: Its binding signal is 13900 fluorescence intensity (a.u.).

Question: For “ATATATATGGATTAGGTTTGGATTGGGGATCATTTGTATGCGGAGTCACCTAGTGCAG”, which binding signal is on record?
Answer: The binding signal was 8360 fluorescence intensity (a.u.).

Question: With “GGTGGAGGAGGTGGGCGGGGAAAGCGGCGACGTGAGGCGGCGGAGTCACCTAGTGCAG” as the sequence, how does the binding signal read?
Answer: The binding signal was 14400 fluorescence intensity (a.u.).

Question: How did the binding signal turn out when “GGTGAGGTGGTGGTGGTGGTGGTCGGGAAGTGGCGGCGCCCGGAGTCACCTAGTGCAG” was run?
Answer: The binding signal was 16100 fluorescence intensity (a.u.).

Question: With “AAAAAGTCAACGGCGTCATATATTAAAATATGGAGAGAGTCGGAGTCACCTAGTGCAG” as the sequence, how does the binding signal read?
Answer: Its binding signal is 8150 fluorescence intensity (a.u.).

Question: How did the binding signal turn out when “TTTCTTGGCTGGTTTGGTTGTGGATTGGATTGGATTGGGTCGGAGTCACCTAGTGCAG” was run?
Answer: The binding signal was 16100 fluorescence intensity (a.u.).

Question: “CTCCCTCTATCAAAAAAATGTTTGACGCCGTTGACTTTTTCGGAGTCACCTAGTGCAG” was tested. Which binding signal did it give?
Answer: The binding signal was 25600 fluorescence intensity (a.u.).

Question: For “GTCAAACATCAACTTTTCCGTCACATCAAATGTTTGGACACGGAGTCACCTAGTGCAG”, which binding signal is on record?
Answer: The binding signal was 8670 fluorescence intensity (a.u.).

Question: How did the binding signal turn out when “GAACAACAACATGCCGCACGTGCGTATATATATATATATCCGGAGTCACCTAGTGCAG” was run?
Answer: Its binding signal is 10800 fluorescence intensity (a.u.).

Question: With “TCACCCTTCACCTGCATGATCCTCTCTTTTTCAATCCCTCCGGAGTCACCTAGTGCAG” as the sequence, how does the binding signal read?
Answer: Its binding signal is 9340 fluorescence intensity (a.u.).

Question: How did the binding signal turn out when “GCTCCAGATCTGTGGGTGTCTTTGGGTGAGTGGGCAAATACGGAGTCACCTAGTGCAG” was run?
Answer: Its binding signal is 11200 fluorescence intensity (a.u.).

Question: With “GATCTTGTGCACCTTACAAATTACATTGCCGACCATAAAACGGAGTCACCTAGTGCAG” as the sequence, how does the binding signal read?
Answer: The binding signal was 9320 fluorescence intensity (a.u.).

Question: Which binding signal does the source give for “AGGTGAGAGGAGGAGAGAGACGGGTTTAGGGCTTTAGGAGCGGAGTCACCTAGTGCAG” here?
Answer: Its binding signal is 8040 fluorescence intensity (a.u.).
